Experimental findings from PubChem BioAssay (NCI) are described below.

About 83,000 compounds went through this panel and 20% of them were active in at least one assay; those are over-represented in the sample as a whole.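 Testing used 96-well plates and a 48-hour single-concentration exposure. Example: -40 means 40% of the starting cells died.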 Unmarked numbers belong to inactive results. Activity calls are given as the source filed them. Rule for the calls: active = growth percent below 10; inactive = the rest.

Test systems include NCI-H23 lung; NCI-H226 lung; NCI-H322M lung; HOP-62 NSCLC; NCI-H460 lung; HOP-92 NSCLC; NCI-H522 lung; A549/ATCC NSCLC; 786-0 renal; COLO 205 colon; DU-145 prostate; K-562 leukemia; MALME-3M melanoma; MDA-MB-231 breast; RXF 393 renal; SF-268 CNS; SF-295 CNS; SF-539 CNS; UACC-257 melanoma; M14 melanoma.
What all share (assay): NCI-60 one-dose screen, 48 h (100 = growth as untreated, 0 = no growth, -100 = all killed)
What all share (conditions): 10 µM unless noted

Consider `CCOc1cccc(-c2nc(N)nc(Nc3ccccc3SSc3ccccc3Nc3nc(N)nc(-c4cccc(OCC)c4)n3)n2)c1`, for which the growth in the test with NCI-H23 lung was 43.8%; with NCI-H226 lung, 68%; with NCI-H322M lung, 85.1%; with HOP-62 NSCLC it was -0.309% (active); in the test on NCI-H460 lung, 35.6%; with HOP-92 NSCLC, 97.2%. Besides, the growth was 90.8% in the test on NCI-H522 lung; -10.8% (active) in the test on A549/ATCC NSCLC; 84.9% with 786-0 renal; 109% in the test with COLO 205 colon; 83.9% in the test on DU-145 prostate; 68.9% with K-562 leukemia. Besides, the growth was 97% in the test with MALME-3M melanoma; 51.7% in the test with MDA-MB-231 breast; 92.4% in the test on RXF 393 renal; 25.1% in the test with SF-268 CNS; 5.56% (active) with SF-295 CNS; 93.2% with SF-539 CNS. In addition, the growth with UACC-257 melanoma was 118%; with M14 melanoma, 69.4%.
On to `Nc1c(C(=O)Nc2cccc3cnccc23)sc2nc3c(cc12)CN(Cc1ccccc1)CC3`, for which the growth was 99.9% in the test with NCI-H23 lung; 92.5% in the test on NCI-H226 lung; 96.9% in the test with NCI-H322M lung; 98.7% in the test with HOP-62 NSCLC; 109% with NCI-H460 lung; 96.4% in the test on HOP-92 NSCLC. The growth in the test on NCI-H522 lung was 97.2%; with A549/ATCC NSCLC, 107%; with 786-0 renal, 109%; in the test with COLO 205 colon, 112%; in the test on DU-145 prostate, 109%; with K-562 leukemia, 96.5%. For the same compound, the growth is 101% in the test on MALME-3M melanoma; 89.1% in the test on MDA-MB-231 breast; 103% with RXF 393 renal; 103% in the test with SF-268 CNS; 106% with SF-295 CNS; 107% with SF-539 CNS. For the same compound, the growth in the test with UACC-257 melanoma is 124%; with M14 melanoma, 102%.
With `COC(=O)C1=C(C(=O)ON)[C@@H]2C=C[C@@]1([C@@H](Cc1ccccc1)Nc1ccccc1)O2`, the growth in the test with NCI-H23 lung is 90.6%; in the test with NCI-H226 lung, 105%; in the test with NCI-H322M lung, 99.5%; in the test with HOP-62 NSCLC, 102%; with NCI-H460 lung it was 107%; with HOP-92 NSCLC, 63.1%. Further, the growth in the test on NCI-H522 lung was -74.7% (active); with A549/ATCC NSCLC, 92.9%; in the test on 786-0 renal, 101%; with COLO 205 colon, -67% (active); in the test with DU-145 prostate, 80%; in the test with K-562 leukemia, -9.92% (active). The growth with MALME-3M melanoma is -68.8% (active); with MDA-MB-231 breast, 106%; with RXF 393 renal, 91.1%; with SF-268 CNS, 93.9%; in the test with SF-295 CNS, 105%; in the test with SF-539 CNS it was 93.8%. For the same compound, the growth is 94.8% in the test with UACC-257 melanoma and 95.3% with M14 melanoma.
For the compound `Cn1ccnc1C(=O)/C=C/c1ccc(CC(=O)Nc2ccc(F)cc2)cc1`, the growth is 27.8% in the test on NCI-H23 lung; 82.5% in the test with NCI-H226 lung; 42.8% with NCI-H322M lung; 18.4% in the test on HOP-62 NSCLC; 3.59% (active) in the test on NCI-H460 lung; 71% in the test with HOP-92 NSCLC. Also, the growth with NCI-H522 lung was 16.9%; in the test with A549/ATCC NSCLC, 38.2%; in the test on 786-0 renal it was 30.4%; in the test with COLO 205 colon, 41.6%; with DU-145 prostate, -15.6% (active); with K-562 leukemia, 5.72% (active). For the same compound, the growth in the test with MALME-3M melanoma was 90.4%; in the test on MDA-MB-231 breast, 30.1%; in the test with RXF 393 renal it was 35.6%; in the test with SF-268 CNS, 10%; with SF-295 CNS, 37.1%; with SF-539 CNS it was 2.33% (active). Also, the growth in the test with UACC-257 melanoma was 85.3%; in the test with M14 melanoma it was 81.1%.
With `CCN(Cc1ccccc1)c1ccc(C=O)cc1`, the growth with NCI-H23 lung was 96.3%; in the test with NCI-H226 lung, 2.99% (active); with NCI-H322M lung, 93.9%; in the test on HOP-62 NSCLC, 108%; in the test with NCI-H460 lung, 100%; in the test on HOP-92 NSCLC, 81.9%. Further, the growth in the test on NCI-H522 lung is 100%; in the test on A549/ATCC NSCLC, 98.1%; in the test on 786-0 renal, 102%; in the test on COLO 205 colon it was 113%; with DU-145 prostate, 110%; in the test on K-562 leukemia, 93.3%. The growth in the test on MALME-3M melanoma was 117%; in the test on MDA-MB-231 breast, 96.5%; in the test with RXF 393 renal, 88.6%; in the test with SF-268 CNS it was 106%; with SF-295 CNS, 114%; with SF-539 CNS, 87.7%. Further, the growth in the test on UACC-257 melanoma was 106%; with M14 melanoma, 102%.
In the case of `Nc1nc(Nc2ccccc2SSc2ccccc2Nc2nc(N)nc(-c3ccc(C(F)(F)F)cc3)n2)nc(-c2ccc(C(F)(F)F)cc2)n1`, the growth with NCI-H23 lung is 31.5%; with NCI-H226 lung, 55.3%; with NCI-H322M lung it was 88.6%; in the test on HOP-62 NSCLC, 47.8%; with NCI-H460 lung it was 40%; with HOP-92 NSCLC, 90.7%. Further, the growth in the test with NCI-H522 lung is 80%; in the test with A549/ATCC NSCLC it was 5.2% (active); with 786-0 renal it was 81.4%; in the test on COLO 205 colon it was 86.1%; in the test with DU-145 prostate, 73.4%; with K-562 leukemia, 55%. Moreover, the growth in the test with MALME-3M melanoma is 93%; with MDA-MB-231 breast, 67.4%; with RXF 393 renal, 78.6%; in the test with SF-268 CNS, 50.4%; with SF-295 CNS, 65.5%; in the test on SF-539 CNS, 88.2%. Moreover, the growth in the test with UACC-257 melanoma was 106%; in the test on M14 melanoma, 72.5%.
As to `COC(=O)/C=C1\S/C(=N\NC(=O)c2cc3ccc2/C=C\c2ccc(cc2)/C=C\3)N(Cc2ccccc2)C1=O`, the growth with NCI-H23 lung is 77.4%; in the test on NCI-H226 lung it was 64.8%; in the test on NCI-H322M lung, 93.3%; in the test with HOP-62 NSCLC, 77.2%; in the test on NCI-H460 lung it was 93.7%; in the test with HOP-92 NSCLC, 75.5%. Besides, the growth in the test with NCI-H522 lung was 15.9%; in the test on A549/ATCC NSCLC, 77%; with 786-0 renal, 49.6%; in the test on COLO 205 colon it was 72.7%; with DU-145 prostate, 83.2%; in the test with K-562 leukemia, 18.9%. The growth in the test with MALME-3M melanoma was 88.4%; in the test with MDA-MB-231 breast, 56.8%; with RXF 393 renal it was 15.6%; in the test with SF-268 CNS, 85%; with SF-295 CNS, 89.4%; in the test with SF-539 CNS, 43.3%. The growth is 81% in the test on UACC-257 melanoma and 63.4% in the test with M14 melanoma.
As to `O=C(Nc1ccccc1C(=O)N/N=C(\c1ccccc1)c1ccccn1)c1ccc(F)cc1`, the growth is 28.2% in the test with NCI-H23 lung; 27.4% with NCI-H226 lung; 25.9% in the test with NCI-H322M lung; 12.6% in the test with HOP-62 NSCLC; 6.06% (active) in the test with NCI-H460 lung; 69.1% in the test with HOP-92 NSCLC. Further, the growth with NCI-H522 lung was 22.7%; in the test with A549/ATCC NSCLC, 15.6%; in the test on 786-0 renal it was -8.12% (active); in the test on COLO 205 colon, 10.6%; with DU-145 prostate, 23.5%; in the test on K-562 leukemia it was 12.8%. Moreover, the growth in the test on MALME-3M melanoma was 35.6%; with MDA-MB-231 breast, 36.6%; with RXF 393 renal it was 37.2%; with SF-268 CNS, 19.2%; with SF-295 CNS it was 20.9%; in the test on SF-539 CNS, 9.35% (active). The growth is 2.87% (active) with UACC-257 melanoma and -23.3% (active) in the test with M14 melanoma.
